Screening results from PubChem BioAssay.
An excerpt weighted towards active compounds, which were near 7.4% of everything screened.
HEK293 viab: cell viability loss counter-screen | HEK-293-SNCA-luc viability, GF-AFC fluorescence, 24 h | Potency, µM (titrated, usually from 57.1 µM), for inactives: at the top dose activity change, negative = cytotoxicity, actives largely listed as cytotoxic | 150,000 tested, 0.12% active;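 also: 0% = DMSO-treated cells and -100% = medium-only wells without cells; nearly all actives have a fitted effect of over 30% in size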
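Cytotoxicity counterscreen: after 24 h compound treatment of genome-edited SNCA-luciferase HEK-293 cells, live-cell protease substrate GF-AFC read by fluorescence after 30 min; activity scaled between DMSO (0%) and medium-only (-100%), curves Hill-fitted.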
NIH3T3 tox: kills NIH 3T3 cells; NIH 3T3 viability, CellTiter-Glo ATP luminescence, 48-72 h; Potency, µM (top dose mostly 96.7 µM), for the others: at the top dose activity change, negative = cytotoxicity, most hits filed as inhibitors; 94,000 tested, 4.3% active; AID 1345082; also: nearly all actives have a fitted effect of over 55% in size
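Cytotoxicity was measured by CellTiter-Glo ATP luminescence after 48 or 72 h compound exposure at 37 °C. Mouse NIH 3T3 fibroblasts were seeded at 400 cells/well and dosed by 23 nL pin transfer.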
HEK293 tox: HEK 293 cell cytotoxicity; HEK 293 viability, ATP luminescence (CellTiter-Glo), 48-72 h; Potency, µM (titrated, usually from 115 µM), for the others: at the top dose activity change, negative = cytotoxicity, usual class: inhibitors; 94,000 tested, 6.6% active; AID 1345083; also: nearly all actives have a fitted effect of over 60% in size
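qHTS cytotoxicity; HEK 293, 250 cells/well; compound pinned; 48 or 72 hr, 37 degree Celsius, 5% CO2, 95% humidity; CellTiter-Glo, 10 min RT; luminescence (ATP).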
Luciferase inh: blocks purified firefly luciferase enzyme activity. P08659. purified P. pyralis luciferase, luminescence, biochemical. Potency, µM (doses to about 115 µM), most hits filed as inhibitors. 76,000 tested, 2.5% active. AID 1347043; also: nearly all actives have a fitted effect of over 65% in size
Target sequence (P08659 whole entry, looked up): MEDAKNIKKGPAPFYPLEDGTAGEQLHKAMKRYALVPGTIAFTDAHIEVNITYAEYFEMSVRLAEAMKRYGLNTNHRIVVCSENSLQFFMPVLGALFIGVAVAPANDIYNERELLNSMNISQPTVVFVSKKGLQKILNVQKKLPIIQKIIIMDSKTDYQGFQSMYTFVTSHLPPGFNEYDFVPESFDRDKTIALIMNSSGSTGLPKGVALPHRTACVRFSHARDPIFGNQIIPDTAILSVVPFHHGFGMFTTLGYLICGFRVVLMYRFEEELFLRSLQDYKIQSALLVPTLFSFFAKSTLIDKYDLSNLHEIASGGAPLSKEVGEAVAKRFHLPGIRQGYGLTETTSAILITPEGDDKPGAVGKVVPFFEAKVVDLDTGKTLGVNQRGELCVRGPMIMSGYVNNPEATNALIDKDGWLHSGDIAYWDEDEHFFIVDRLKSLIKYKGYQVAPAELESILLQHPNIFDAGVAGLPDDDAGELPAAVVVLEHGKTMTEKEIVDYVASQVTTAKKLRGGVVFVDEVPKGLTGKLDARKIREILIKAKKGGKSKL
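FLuc 10nM, D-luciferin 10uM, ATP 10uM, Mg acetate 10mM, Tris acetate pH 7.5, Tween/BSA; cpd qHTS; enzyme added last; CCD luminescence.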
SNCA expr inh: reduces expression of the alpha-synuclein gene | HEK-293 SNCA-luciferase knock-in, luminescence, 24 h | Potency, µM (highest dose often 57.2 µM), for the others: at the top dose activity change, negative = inhibition, actives largely listed as inhibitors | 140,000 tested, 0.17% active;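 also: plate controls were DMSO cells for no effect and cell-free wells for full effect; nearly all actives have a fitted effect of over 45% in size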
hNpr1 antagonist: human Npr1 receptor antagonism; P16066; HEK293 hNpr1 GloSensor cGMP, ANP-stimulated luminescence; Potency, µM (doses to about 46.3 µM), for the others: top-dose activity change, negative = inhibition, hits mostly inhibitors; 76,000 tested, 1.6% active; calls by dose curve; also: nearly all actives have a fitted effect of over 60% in size
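Compound pre-incubated 30 min at room temperature on GloSensor-loaded HEK293 cells stably carrying hNpr1 and the pGS-40F cGMP biosensor. Stimulation uses hNppA at 0.1 nM final; luminescence is taken at baseline and 20 min post-agonist.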
Active calls of the source: *; i = inactive; ? = inconclusive; / = not tested or not shown; ! = not active in a repeat; [ ] = dose if it differs, or a comment. Unless noted, calls follow the shape of the dose curve; as a rule, active = well fitted curve in the direction sought with a large enough effect; inconclusive = small, poorly fitted or top-dose-only effect, or another doubt; inactive = no such curve, though single readings can be large; an effect the other way counts as inactive or inconclusive. Unless noted, % is scaled to controls: 0 for no effect and ±100 for the full control effect; potency is read from the fitted curve at half-maximal effect.

SMILES	HEK293 viab	NIH3T3 tox	HEK293 tox	Luciferase inh	SNCA expr inh	hNpr1 antagonist
O=c1c2nc(-c3cccc(O)c3)ccc2ncn1C1CC1	5%[87.6 µM]	63µM*	-28%[230 µM]	?	34%[87.6 µM]	1%[70.6 µM]
O=c1c2nc(-c3cccc(O)c3)ccc2ncn1-c1ccccc1	-7%[87.6 µM]	8.9µM*	?	71µM*	15%[87.6 µM]	3%[70.6 µM]
COc1cc(OC)cc(C(=O)N2CCCN(c3cc(-c4ccc(F)cc4)[nH]n3)CC2)c1	0%	-27%	?	i	-15%	-6%
COc1ccccc1OCCNC(=O)C1CC(=O)N(c2n[nH]c3ccccc23)C1 (stereo not given)	-1%	i	20%	i	-5%	1%
Cc1ccc(C(=O)N2CCc3[nH]nc(C(=O)N(C)C)c3C2)cc1F	9%	-3%	6%	i	16%	1%
COCc1nc(C2CCCN(C(=O)c3ccc(OC)cc3)C2)no1 (stereo not given)	-3%[12.5 µM]	3%	4%	i	4%	-11%
O=C1Nc2ccccc2CN(Cc2ccc(Cl)cc2)C12CCNCC2	-26%	14µM*	20µM*	i	-2%	-16%
Cc1nn2c(c1-c1ccccc1-c1ccccc1)N(C(=O)COc1ccccc1)CCC2	-9%[87.6 µM]	?	?	i	-24%[87.6 µM]	-26%[70.6 µM]
O=S(=O)(c1ccccc1)c1nc(-c2ccc(F)cc2)oc1N1CCCCCC1	-10%	/	/	/	-5%	/
CCCCNC(=O)CN1C(=O)COc2ccc(S(=O)(=O)N3CCCC3)cc21	-19%	/	/	/	-3%	/
O=C(NCc1ccccc1F)C1CCCCN1Cc1ccc(-c2ccsc2)cc1 (stereo not given)	20%	32µM*	?	/	-16%	/
COCC(=O)N(C)Cc1ccc(-c2ccccc2)cc1	11%[87.6 µM]	?	?	?	85%[87.6 µM]	3%[70.6 µM]
CC1CCc2onc(C(=O)N3CCN(c4cccc(Cl)c4)CC3)c2C1 (stereo not given)	-4%	/	/	/	-21%	/
COc1cccc(NC(=O)N2[C@@H]3CC[C@H]2CC(NC(=O)c2cnc(C)cn2)C3)c1 (stereo not given in full)	-9%	-19%	1%	?	11%	0%
Cc1cccc(NC(=O)N2CCC3(CC2)SCC(=O)N3Cc2ccco2)c1	-3%	-24%	?	?	27%	-8%
O=Cc1ccc(-c2cccc(Cl)c2)cc1	5%[87.6 µM]	-27%[138 µM]	0%[172 µM]	/	-9%[87.6 µM]	/
C[C@H](NC(=O)C(C#N)=Cc1cccc(Br)n1)c1ccccc1	-19%	/	/	/	10%	/
Cc1ccc(C(=O)N2CCC(CCC(=O)NC3CCCCCC3)CC2)cc1	-1%	?	?	40µM*	33%	-20%
Cc1cc(C)n(-c2cccc(CN3CCN(C4CCNC4)CC3)c2)n1 (stereo not given)	-3%	i	i	i	1%	4%
COc1ccc(C(=O)N2CCC3(CC2)CC(Cc2nc(-c4ccccc4)no2)CCO3)cc1 (stereo not given)	?	?	13µM*	?	?	7.1µM*
CN(C)CCCC(=O)N1CCC2(CC1)CN([S+](C)(=O)[O-])Cc1ccccc1O2	6%	-16%	0%	/	?	/
Cc1ccc(CN2CCC(N3CC4CCCN4C3=O)CC2)cc1 (stereo not given)	3%[87.6 µM]	-11%[138 µM]	-8%[172 µM]	i	0%[87.6 µM]	4%[70.6 µM]
CC(C)CNC(=O)N1CC(Oc2ccc(-c3nc(-c4ccccc4)no3)cc2)C1	-1%	-27%	?	i	5%	0.5µM*
Cn1nc(C2CCNCC2)n(-c2ccccc2)c1=O	-2%	i	2%	i	5%	7%
COc1ccc(C(=O)N2CCC(c3nn(-c4ccccc4)c(=O)[nH]3)CC2)cc1	-11%	-20%	-12%	i	5%	5%
SMILES	HEK293 viab	NIH3T3 tox	HEK293 tox	Luciferase inh	SNCA expr inh	hNpr1 antagonist
O=C([C@@H]1C[C@H](Oc2ccccc2)CN1C(=O)CC1CCCC1)N1CCCC1	-10%	32µM*	i	i	-20%	0%
O=C(Nc1ccccc1)c1cnc2c(c1)N([S+](=O)([O-])c1cccnc1)CCC2	-1%[87.6 µM]	?	?	i	4%[87.6 µM]	5%[70.6 µM]
c1ccc(CN2CCNc3cc(-c4ccoc4)ncc3C2)cc1	-16%[87.6 µM]	?	?	?	-4%[87.6 µM]	-12%[70.6 µM]
COCC1CCN(Cc2cn(-c3ccccc3C)nc2-c2ccc(OC)c(F)c2)CC1	0%	?	?	i	-6%	0%
CS(=O)(=O)N1CCC(C2CCN(C(=O)CC3=CCCCC3)C2)CC1 (stereo not given)	4%[12.5 µM]	-20%	?	i	?	-2%
CCN1c2cc(C(=O)NCCC3=CCCCC3)ccc2C(=O)N2CCCCC21 (stereo not given)	-3%[12.5 µM]	?	45µM*	i	-20%	-10%
C=C[C@](C)(O)CC[C@H]1C(C)=CC(=O)[C@H]2C(C)(C)CCC[C@]12C	3%	/	/	/	/	/
O=C(Nc1cccs1)N1CCNc2cnc(Nc3cccc(C(F)(F)F)c3)nc2C1	-22%[87.6 µM]	79µM*	79µM*	i	0%[87.6 µM]	-5%[70.6 µM]
O=C(NCc1ccccc1F)c1ccc2nc(-c3cccnc3Cl)oc2c1	-5%[87.6 µM]	?	100µM*	/	21%[87.6 µM]	/
CC1CCC2(CC1)NC(=O)N(CC(=O)Nc1ccc(C(C)C)cc1)C2=O (stereo not given)	-11%	?	28µM*	i	-10%	4%
COc1ccc(C(=O)N2CCC3(C2)C(=O)N(CCc2ccccc2)c2ccccc23)cc1 (stereo not given)	?	?	40µM*!	i	-11%	?
COc1ccc(F)cc1-c1ccc(CN2CCCCC2C(=O)NCc2cccs2)cc1 (stereo not given)	/	13µM*	?	/	/	/
CN1CCN(C(=O)c2cc(-c3cccc(C(F)(F)F)c3)nc3c2cnn3C)CC1	0%	32µM*	?	/	37%	/
Cc1ccc(CNC(=O)C2CCN(C(=O)c3ncn4c3COC(c3ccccc3)C4)CC2)cc1 (stereo not given)	-5%	-1%	8%	16µM*	-2%	-10%
CC1=C[C@@H](CNC(=O)COc2ccccc2)[C@H](C(C)C)C[C@H]1Cc1nnc(-c2cncn2C)o1	?	?	50µM*	i	9%	-24%
O=C(c1nccc2ccccc12)N1CCc2c(nc3cc(-c4ccccc4)[nH]n3c2=O)C1	4%	i	11%	?	-6%	5%
O=C(CC1=C2CCCCC2N(Cc2ccccc2)C1=O)NCc1ccncc1 (stereo not given)	1%	-20%	?	/	-4%	/
CS(=O)(=O)N(C1CCOCC1)C1CCN(C(=O)c2ccc(Cl)cc2)CC1	9%	-2%	3%	i	2%	2%
